# Screening results as filed in PubChem.
# This excerpt belongs to a sample that is enriched for hits.
# p53ts 39C kill: cytotoxicity in p53ts cells at nonpermissive temperature; H1299-p53A138V viability at 39C, ATP luminescence, 24 h; Potency, µM (series often up to 46.1 µM), most hits filed as cytotoxic; 130,000 tested, 1.5% active; AID 902; note: nearly all actives have a fitted effect of over 55% in size
# Hsp90 Hop PPI: changes Hsp90-Hop TPR2A binding signal, up or down | Potency, µM (series often up to 57 µM) | 71,000 tested, 0.44% active | AlphaScreen TPR2A-His6 binding biotin-Hsp90 C-terminal peptide; active = well fitted curve in either direction with a large enough effect; inconclusive = small, poorly fitted or top-dose-only effect, or another doubt
# IkB signaling: suppresses IkB signaling in ABC-DLBCL reporter cells | ABC-DLBCL IkBa-CBG/CBR dual luciferase ratio, 4 h; response scale: scaled: untreated 0%, proteasome inhibitor 100% | 110,000 tested, 0.04% active | Potency, µM (titrated, usually from 57.1 µM); active = well fitted curve in the direction sought with a large enough effect in the signal ratio, not every such curve was filed as active; inconclusive = small, poorly fitted or top-dose-only effect, or a change in a side signal; the % refers to the signal ratio;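 note: the direction sought is a rising ratio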
#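 In this assay, an IκBα–CBG68 fusion accumulates when IKK-driven degradation is blocked; native CBR normalizes for cell number. OCI-Ly3 cells were treated 4 h with compound and doxycycline, then green and red light read after Chroma-Glo addition.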
# Luciferase inh: firefly luciferase inhibition; P08659; purified firefly luciferase, luminescence, 8 min; Potency, µM (highest dose often 57.1 µM), usual class: inhibitors; 72,000 tested, 2.2% active; AID 411; note: nearly all actives have a fitted effect of over 40% in size
#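 Compounds were tested as concentration series (qHTS) against purified P. pyralis luciferase with luciferin and 10 uM ATP in 50 mM imidazole pH 7.2, 50 mM KCl, 7 mM MgCl2, 0.01% Tween 20, 0.05% BSA. Luminescence was read after 8 min at ambient temperature.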
# IMPase inh: cell-permeable inhibitors of inositol monophosphatase (IMPase). CHO-M1 cells, IP1 accumulation, HTRF TR-FRET ratio. inhibition (IP1 accumulation), % at 46.1 µM. 120,000 tested, under 10 active; active = well fitted curve in the direction sought with a large enough effect in the signal ratio, not every such curve was filed as active; inconclusive = small, poorly fitted or top-dose-only effect, or a change in a side signal; inactive = no such curve, though single readings can be large or run the other way; the % refers to the signal ratio;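 note: cells stimulated with carbachol in lithium chloride buffer; higher means more IMPase inhibition seen as more IP1 and lower FRET ratio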
# Target sequence (P97697 whole entry, looked up): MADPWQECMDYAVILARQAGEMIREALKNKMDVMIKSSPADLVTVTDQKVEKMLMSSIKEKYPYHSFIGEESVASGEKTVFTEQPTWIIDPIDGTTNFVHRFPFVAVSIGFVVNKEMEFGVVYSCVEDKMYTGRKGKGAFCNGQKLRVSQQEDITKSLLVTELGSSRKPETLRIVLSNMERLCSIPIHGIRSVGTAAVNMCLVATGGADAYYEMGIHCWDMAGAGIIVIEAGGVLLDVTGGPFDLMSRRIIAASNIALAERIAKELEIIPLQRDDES
#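 Seeded CHO-M1 cells were dosed with compound at up to 46 uM, stimulated with carbachol for 30 min, then lysed in IP-One detection reagents. Higher IP1 lowers the TR-FRET signal.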
# p53ts 32C kill: p53ts cell cytotoxicity, permissive temperature; 130,000 tested, 0.93% active; AID 924; Potency, µM (titrated, usually from 46.1 µM), usual class: cytotoxic; H1299-p53A138V at 32C, ATP luminescence viability, 24 h; note: nearly all actives have a fitted effect of over 55% in size
#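 H1299-p53 A138V cells (temperature-sensitive p53) exposed 24 h to up to 46 uM compound at 32C, where p53 is wild-type in conformation. Viability read as ATP luminescence and normalised to DMSO and 100 uM tamoxifen. AC50 fitted with the Hill equation.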
# Hits are given with their value; i = inactive; ? = inconclusive; nt = no result given; ! = not confirmed by another sample; [ ] = another dose, or the depositor's remark. Unless noted, calls come from the whole dose curve; as a rule, active = well fitted curve in the direction sought with a large enough effect; inconclusive = small, poorly fitted or top-dose-only effect, or another doubt; inactive = no such curve, though single readings can be large; an effect the other way counts as inactive or inconclusive.
SMILES,p53ts 39C kill,Hsp90 Hop PPI,IkB signaling,Luciferase inh,IMPase inh,p53ts 32C kill
Cc1nn(-c2ccccc2Cl)c(Cl)c1/C=N/Nc1cccc(C(=O)O)c1,11µM,nt,nt,nt,i,11µM
CCCC(=O)Nc1nc2ccc(C(=O)OCC)cc2s1,nt,nt,nt,nt,i,nt
CCCOc1ccc(-c2nnc(N)s2)cc1,nt,nt,nt,13µM,i,nt
Fc1ccc(-c2nc(-c3cccs3)c(-c3cccs3)[nH]2)cc1,i,nt,i,nt,nt,i
Cc1cc(N2CCN(C)CC2)nc2ccc(NC(=O)c3ccc4c(c3)OCO4)cc12,i,i,?,25µM,i,?
Cn1cccc1C(=O)N1CCC[C@@]2(CCN(Cc3ccccc3)C2)C1,i,i,i[11.4 µM],i[11.4 µM],nt,i
CCN(c1ncnc2c1cnn2-c1cccc(Cl)c1)C1CCCCC1,?,nt,i,nt,nt,?
CC(=O)c1cccc(NC(=O)Nc2ccc3c(c2)N(C)C(=O)CS3)c1,20µM,i,?,15.8µM,i,?
Cc1nn(C(=O)c2cccs2)c(N)c1-c1ccccc1,?,i,i,15.8µM,i,12.6µM
CC(=O)Nc1cccc(-c2nnc(SCC(=O)c3cc([N+](=O)[O-])ccc3Cl)o2)c1,12.6µM,nt,?,nt,nt,?
COc1ccc(Cn2c(CO)cnc2SCc2ccc(C)cc2)cc1,i,nt,?,nt,nt,i
Cc1cc(C(=O)CN2C(=O)NC(C)(c3ccccc3)C2=O)c(C)n1CC1CCCO1 (stereo not given),nt,nt,nt,nt,i,nt
CC[C@H](C)[C@@H]1O[C@]2(CC[C@@H]1C)C[C@H]1C[C@H](CC=C(C)[C@@H](O[C@H]3C[C@H](OC)[C@H](O[C@H]4C[C@H](OC)[C@H](O)[C@H](C)O4)[C@H](C)O3)[C@@H](C)C=CC=C3CO[C@@H]4[C@@H](O)C(C)=C[C@H](C(=O)O1)[C@@]34O)O2,5.01µM,i,i,i,i,10µM
O=c1c2ccccc2sn1-c1cc(S(=O)(=O)N2CCOCC2)ccc1N1CCOCC1,i,i,?,12.6µM,i,i
CN(C(=O)c1c(O)c2ccccc2n(C)c1=O)c1ccccc1,i,i,i,25µM,i,i
Cc1conc1NC(c1cccs1)c1ccc2cccnc2c1O (stereo not given),?,25µM,?,i,i,13µM
O=C1C(C=Nc2ccccc2O)=C(O)c2ccccc21,?,i,?,7.94µM,i,10µM
OCCOCCNc1ncnc2c1cnn2-c1ccc(Cl)cc1,nt,nt,nt,10µM,i,nt
Cc1ccc(-n2ncc3c(NCCCN(C)C)ncnc32)cc1Cl,16µM,nt,i,nt,nt,i
CCc1nnc(NC(=O)c2ccc(S(=O)(=O)N(CC)Cc3ccccc3)cc2)o1,?,i,i,i,?,i
CCOC(=O)c1c(C)nc(-c2ccccc2)nc1N,?,i,i,25µM,i,i
Cc1ncoc1C(=O)Nc1ccc2c(c1)OCCO2,?,i,i,20µM,i,?
COc1ccc(-c2nnc(N)s2)cc1,?,i,i,?,i,i
CN=CC1=C(O)c2ccccc2C1=O,i,i,i,i,i,i
O=C1C(C=NCCCN2CCOCC2)=C(O)c2ccccc21,i,i,i,i,i,i
SMILES,p53ts 39C kill,Hsp90 Hop PPI,IkB signaling,Luciferase inh,IMPase inh,p53ts 32C kill
O=C(NC1CC1)c1ccc(Cn2c(SCc3ccccc3F)nc3cccnc32)cc1,nt,nt,nt,nt,nt,16µM
O=C(CSc1nnc(-c2ccc(Cl)cc2)o1)c1ccc([N+](=O)[O-])cc1,i,nt,i,nt,nt,i
CN(C)CCNS(=O)(=O)N(C)C,i[9.22 µM],i[11 µM],i[11.4 µM],i[11.4 µM],nt,i[9.22 µM]
COCCNc1cc(N2CCN(C3CCCCC3)CC2)c2noc3c2c1C(=O)c1ccccc1-3,i,nt,?,nt,nt,i
CC(C)c1ccc(-c2noc(SCC(=O)N(C)c3ccc(F)cc3)n2)cc1,i,nt,i,nt,nt,i
O=C(COc1ccccc1F)Nc1ccccc1OCc1cc(=O)n2ccccc2n1,i,nt,i,nt,nt,i
c1ccc(Nc2nc(-c3cccs3)cs2)nc1,?,i,?,5µM,i,13µM
COc1ccc(NC(=O)c2cc3n(n2)C(C(F)(F)F)CC(c2ccco2)N3)cc1 (stereo not given),i,i,i,i,i,i
COc1ccc(C(=O)/C=C/Nc2cccc(C)n2)cc1OC,nt,nt,nt,10µM,i,nt
O=C(Nc1cccc(C(=O)OCc2cc(=O)n3c4c(sc3n2)CCCC4)c1)c1cccc(F)c1,i,nt,?,nt,nt,i
COc1ccc(-n2nnnc2S(=O)(=O)CC(=O)N2CCCCC2)cc1,?,i,?,i,i,20µM
Cc1cc2c(cc1NC(=O)c1ccccc1C)n(C)c(=O)c(=O)n2C,i,nt,i,nt,nt,i
CC(=O)NCCNc1nc(-c2ccc(N(C)C)cc2)nc2ccccc12,12.6µM,i,i[11.4 µM],i[2.29 µM],nt,?
C[C@@]12C[C@H](O)[C@@H]3[C@H](CCC4=CC(=O)CC[C@]43C)[C@H]1CC[C@@H]2c1csc(N)n1,i[9.22 µM],i[11 µM],i[11.4 µM],i[11.4 µM],nt,i[9.22 µM]
Cc1cc(CCC(=O)O)c(C)cc1CCC(=O)O,nt,nt,nt,i,i,nt
CC(=O)Nc1ccc(C2Nc3c(C)cc(C)cc3-c3cc(C)nn32)cc1 (stereo not given),i,nt,?,nt,i,i
O=C(NCC1CCN(Cc2cccc(Cl)c2)CC1)Nc1cc(Cl)ccc1Cl,12.6µM,nt,?,nt,i,?
C[C@@H]1C[C@@H]2[C@H]3CCC4=CC(=O)C=C[C@]4(C)[C@]3(Cl)[C@@H](O)C[C@@]2(C)[C@@]1(O)C(=O)CO,i,i,?,i,i,i
CC(C)c1ccc2oc(-c3cc(NC(=O)c4cccnc4)ccc3Cl)nc2c1,?,nt,?,nt,i,20µM
COc1ccccc1NC(=O)C1=C(C)Nc2nc(SCc3ccccc3Cl)nn2C1c1cccnc1 (stereo not given),10µM,nt,?,nt,nt,i
COCCN(CCOC)c1ncnc2c1cnn2-c1ccc(Cl)cc1,i,i,i,i,i,i
CCC(Oc1ccc(F)cc1)C(=O)Nc1nc(-c2ccc(F)cc2)ns1 (stereo not given),i,nt,?,nt,nt,i
CN(C)c1ccc(NC(=O)CCCc2ccccc2)cc1,i,i,i,25µM,i,i
Cc1ccc(C)c(N2CCN(C(=O)c3cc4ccccc4oc3=O)CC2)c1,i,i,i,i,i,i
C[C@@H](NC(=O)/C(C#N)=C/c1ccc(O)c(O)c1)c1ccccc1,?,i,i,i,i,i
SMILES,p53ts 39C kill,Hsp90 Hop PPI,IkB signaling,Luciferase inh,IMPase inh,p53ts 32C kill
Cn1c(/C(C#N)=C/c2ccccc2Br)nc2ccccc21,?,nt,?,nt,i,10µM
O=C(NCC1CCN(Cc2cccc(Cl)c2)CC1)Nc1ccc(F)c(Cl)c1,?,nt,?,nt,i,i
Cn1c(=O)n(C)c2cc(NS(=O)(=O)c3ccc4c(c3)CCCC4)ccc21,i,i,7.94µM,i,i,i
Cn1c(C(=O)NCc2cccs2)cc2c(=O)n(C)c3ccccc3c21,i,i[2.3 µM],i,i,i,i
O=C(OCC(=O)c1c[nH]c2ccccc12)c1ccco1,i,i,i,15.8µM,i,i
Cc1ccsc1C(=O)Nc1ccc2c(c1)OCCO2,14µM,nt,nt,nt,i,nt
CCCc1nn2cc(-c3ccc(C)c(C)c3)nc2s1,7.94µM,nt,?,nt,nt,7.94µM
Clc1ccc(-n2nnnc2Sc2ncnc3sccc23)cc1,20µM,i,?,i,nt,?
COc1ccc(CNCCC(c2ccc3c(c2)OCO3)c2ccccc2OC)cc1 (stereo not given),15.8µM,nt,?,nt,i,?
NS(=O)(=O)c1ccc(NC(=O)c2csnn2)cc1,i,nt,i,nt,nt,i
COc1cc2nc(Nc3cccc(F)c3)nc(N)c2cc1OC,?,nt,?,nt,i,i
